Drawing on PubChem BioAssay, this text covers composite z-score, z-score and composite Z-score for 6 compounds.

Each structure is given as a SMILES string. Activity calls are given as the source filed them.

The test system of experiment [1] is Human papillomavirus type 1a protein E7 (residues 44-93). Nature of the experiment: small molecules binding HPV E7 44-93 – biochemical, small-molecule microarray, residues 44-93, 635 nm fluorescence, primary screen (AID 1108).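 Note: E7 fragment applied at 1 µg/mL in TBST for 1 h at 4 C; score combines spot fluorescence with its signal to noise ratio.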 As to conditions: fluorescence 635 nm, higher = more signal.
Experiment [2] can be described thus: hepatitis C replication reporter changes, two-sided – Huh7 cells, luciferase reporter, HCV replication inhibitor project, primary screen (AID 1109).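 Note: huh7 hepatoma cells harbouring a luciferase neomycin HCV replicon reporter; luciferase luminescence as measure of HCV replicon replication; test concentration not given here.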 As to conditions: Huh7 HCV replicon luciferase reporter, 48 h; higher = more signal. A general note: A reporter such as luciferase makes a cellular process visible.
In experiment [3] the target is Left-right determination factor 2 (Homo sapiens) (UniProt O00292). As to the kind of experiment: small molecules binding LEFTY2 protein – biochemical, small-molecule microarray, 635 nm fluorescence scan, primary screen (AID 1110). To be noted: higher = more signal.
Sequence of Left-right determination factor 2 (Homo sapiens) (O00292 whole entry, looked up): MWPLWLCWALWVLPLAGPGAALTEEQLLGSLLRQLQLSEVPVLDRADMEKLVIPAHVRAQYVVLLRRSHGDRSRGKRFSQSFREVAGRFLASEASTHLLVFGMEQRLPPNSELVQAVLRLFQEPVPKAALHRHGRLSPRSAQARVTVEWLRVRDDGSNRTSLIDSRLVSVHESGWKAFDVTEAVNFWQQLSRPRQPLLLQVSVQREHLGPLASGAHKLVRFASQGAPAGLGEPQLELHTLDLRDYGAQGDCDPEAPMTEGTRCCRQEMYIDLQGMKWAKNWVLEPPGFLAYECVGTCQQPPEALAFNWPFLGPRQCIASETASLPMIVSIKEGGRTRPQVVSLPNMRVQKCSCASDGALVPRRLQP
Experiment [4] concerns the target Calmodulin-1 (Homo sapiens) (UniProt P0DP23). Nature of the experiment: small molecules binding calmodulin-1 with EGTA – biochemical, small-molecule microarray, Cy5-labelled CALM1, profiling panel (AID 1111).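 Note: labelled calmodulin applied in Tris saline Tween buffer holding calcium plus EGTA and DTT.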 As to conditions: Cy5-CALM1 binding fluorescence, higher = more signal.
The target is the same in experiment [5]. As to the kind of experiment: small molecules binding Ca-loaded calmodulin-1 – biochemical, small-molecule microarray, Cy5-labelled CALM1, plus calcium, artefact control for SMM control-protein annotation, profiling panel (AID 1112).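 Note: score merges spot fluorescence with signal to noise from triplicate slides.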 To be noted: Cy5-CALM1 binding fluorescence, higher = more signal.
The nature of experiment [6]: probe aWnt5a binding to arrayed compounds – biochemical, biotinylated probe, 635/667 nm fluorescence, primary screen (AID 1113).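 Note: score merges 667 nm fluorescence intensity with signal-to-noise per printed feature.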 To be noted: small-molecule microarray, higher = more signal.
The nature of experiment [7]: probe aShh binding to arrayed compounds – biochemical, biotinylated probe, 635/667 nm fluorescence, primary screen (AID 1114).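 Note: probe is biotin-labelled aShh protein from a stem cell growth factor screen; measures binding of labelled protein to compounds printed on the slide; score merges feature fluorescence at 667 nm with signal-to-noise.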 As to conditions: small-molecule microarray, higher = more signal.
Experiment [8] can be described thus: probe aNog binding to arrayed compounds – biochemical, biotinylated probe, 635/667 nm fluorescence, primary screen (AID 1115).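 Note: probe is biotinylated aNog protein used at 0.15 µg/mL for 1 h at 4 C; z-score combines 667 nm fluorescence of each spot with its signal to noise.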 As to conditions: small-molecule microarray, higher = more signal.
Experiment [9] has as its target Torsin-1A-interacting protein 1 (Homo sapiens) (UniProt Q5JTV8). As to the kind of experiment: compound microarray binding of lysate hLAP1 – cell lysate, small-molecule microarray, COS7 lysate, 635/667 nm fluorescence, primary screen (AID 1116). As to conditions: 635 nm fluorescence, higher = more signal.
For experiment [10], the target named is Alpha-bungarotoxin (Bungarus multicinctus) (UniProt P60615). Nature of the experiment: compounds binding labelled alpha-BTX control protein – biochemical, small-molecule microarray, Alexa647 label, 635/667 nm fluorescence, artefact control for SMM control protein annotation, profiling panel (AID 1117). As to conditions: alpha-BTX-A647 binding fluorescence, higher = more signal.
Sequence of Alpha-bungarotoxin (Bungarus multicinctus) (P60615 whole entry, looked up): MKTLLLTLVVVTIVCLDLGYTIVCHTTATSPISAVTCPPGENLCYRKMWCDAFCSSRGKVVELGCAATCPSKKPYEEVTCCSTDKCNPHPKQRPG

For another experiment, the target named is Albumin (Bos taurus) (UniProt P02769). As to the kind of experiment: compounds binding labelled BSA control protein – biochemical, small-molecule microarray, Alexa647 label, 635/667 nm fluorescence, artefact control for SMM control protein annotation, profiling panel (AID 1118).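 Note: score merges 667 nm emission intensity and signal-to-noise per printed compound spot.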 As to conditions: BSA-A647 binding, fluorescence 635 nm, higher = more signal.
Sequence of Albumin (Bos taurus) (P02769 whole entry, looked up): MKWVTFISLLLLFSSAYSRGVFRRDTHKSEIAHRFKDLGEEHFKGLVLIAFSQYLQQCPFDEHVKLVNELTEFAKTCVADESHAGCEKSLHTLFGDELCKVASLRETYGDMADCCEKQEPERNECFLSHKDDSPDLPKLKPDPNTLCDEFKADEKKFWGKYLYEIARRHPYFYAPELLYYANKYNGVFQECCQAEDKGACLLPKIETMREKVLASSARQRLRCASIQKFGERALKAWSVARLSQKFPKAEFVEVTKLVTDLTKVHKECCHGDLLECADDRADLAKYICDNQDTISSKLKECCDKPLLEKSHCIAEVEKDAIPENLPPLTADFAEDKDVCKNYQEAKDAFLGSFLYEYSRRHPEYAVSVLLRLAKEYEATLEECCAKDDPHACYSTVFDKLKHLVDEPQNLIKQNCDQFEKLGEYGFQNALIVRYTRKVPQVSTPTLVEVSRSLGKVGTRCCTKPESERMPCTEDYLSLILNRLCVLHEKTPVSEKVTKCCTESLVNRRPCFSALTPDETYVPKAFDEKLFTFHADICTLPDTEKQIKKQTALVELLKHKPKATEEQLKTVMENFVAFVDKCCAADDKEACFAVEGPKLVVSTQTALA

A short description of experiment [11]: probe aXIP binding to arrayed compounds – biochemical, NeuroSMM set, 635/667 nm fluorescence, primary screen (AID 1119).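 Note: probe is the protein aXip251-270 applied at 1 µg/mL to compound-printed slides; binding of probe to printed compounds measured as 667 nm fluorescence plus signal to noise.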 To be noted: small-molecule microarray, higher = more signal, called active from +8 up or from −8 down.
The nature of experiment [12]: probe aNOTCH3 binding on compound microarray – biochemical, small-molecule microarray, 635/667 nm fluorescence, primary screen (AID 1120).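 Note: probe is a biotin-tagged antibody raised against NOTCH3 rather than NOTCH3 protein; score merges spot fluorescence near 667 nm with spot signal to noise.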 As to conditions: higher = more signal.
A short description of experiment [13]: probe aNOTCH2 binding on compound microarray – biochemical, small-molecule microarray, 635/667 nm fluorescence, primary screen (AID 1121).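 Note: score merges feature fluorescence read at 667 nm with its signal to noise.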 As to conditions: higher = more signal.
For experiment [14], the target named is Carbonic anhydrase 2 (Homo sapiens) (UniProt P00918). As to the kind of experiment: compounds binding carbonic anhydrase 2 – biochemical, small-molecule microarray, Alexa647-labelled CAII, profiling panel (AID 1122). To be noted: CAII-A647 binding fluorescence, higher = more signal.
The nature of experiment [15]: COS7 lysate on small-molecule microarray, probe aHis, 635 nm (AID 1123).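 Note: z-score combines 667nm fluorescence intensity with signal-to-noise per printed compound spot.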 To be noted: COS7 cell lysate, fluorescence, higher = more signal.
Experiment [16] can be described thus: probe aLAP1 signal on lysate-treated microarray – cell lysate, small-molecule microarray, COS7 lysate, primary screen (AID 1124).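 Note: lysate comes from COS7 cells expressing LAP1 and is applied at 0.3 µg/mL; score merges spot fluorescence near 667 nm with signal-to-noise over triplicate slides.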 As to conditions: probe aLAP1, fluorescence, higher = more signal.
The subject of a further experiment is Sam68 (KHDRBS1). Nature of the experiment: compounds binding KHDRBS1 protein – biochemical, small-molecule microarray, 635 nm fluorescence, primary screen (AID 1125).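 Note: score merges 667 nm channel intensity with signal to noise over triplicate slides.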 As to conditions: higher = more signal.
Experiment [17] has as its system Chordin-like protein 2 (CHRDL2). Nature of the experiment: compounds binding chordin-like 2 – biochemical, small-molecule microarray, 635 nm fluorescence, primary screen (AID 1126).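 Note: printed compound slides probed with Chrdl2 protein at 4 µg/mL for 1 h at 4 C; score merges 667 nm emission intensity with signal to noise over three replicate slides.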 As to conditions: fluorescence 635 nm, higher = more signal.
For experiment [18], the target named is Concanavalin-A (Canavalia ensiformis) (UniProt P02866). As to the kind of experiment: compounds binding concanavalin A lectin – biochemical, small-molecule microarray, Alexa647 label, 635 nm, artefact control for SMM control protein annotation, primary screen (AID 1127).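 Note: z combines 667 nm emission intensity with signal-to-noise across three replicate slides.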 As to conditions: ConA-A647 binding fluorescence, higher = more signal.
Sequence of Concanavalin-A (Canavalia ensiformis) (P02866 whole entry, looked up): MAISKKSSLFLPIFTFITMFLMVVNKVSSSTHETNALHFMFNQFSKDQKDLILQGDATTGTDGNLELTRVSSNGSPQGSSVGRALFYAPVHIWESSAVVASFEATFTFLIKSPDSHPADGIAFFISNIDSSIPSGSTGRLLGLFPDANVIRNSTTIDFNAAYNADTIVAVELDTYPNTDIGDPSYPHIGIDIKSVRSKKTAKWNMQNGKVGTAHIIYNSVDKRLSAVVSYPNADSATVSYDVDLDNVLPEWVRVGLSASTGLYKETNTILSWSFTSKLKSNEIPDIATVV

Sequence of Torsin-1A-interacting protein 1 (Homo sapiens) (Q5JTV8 whole entry, looked up): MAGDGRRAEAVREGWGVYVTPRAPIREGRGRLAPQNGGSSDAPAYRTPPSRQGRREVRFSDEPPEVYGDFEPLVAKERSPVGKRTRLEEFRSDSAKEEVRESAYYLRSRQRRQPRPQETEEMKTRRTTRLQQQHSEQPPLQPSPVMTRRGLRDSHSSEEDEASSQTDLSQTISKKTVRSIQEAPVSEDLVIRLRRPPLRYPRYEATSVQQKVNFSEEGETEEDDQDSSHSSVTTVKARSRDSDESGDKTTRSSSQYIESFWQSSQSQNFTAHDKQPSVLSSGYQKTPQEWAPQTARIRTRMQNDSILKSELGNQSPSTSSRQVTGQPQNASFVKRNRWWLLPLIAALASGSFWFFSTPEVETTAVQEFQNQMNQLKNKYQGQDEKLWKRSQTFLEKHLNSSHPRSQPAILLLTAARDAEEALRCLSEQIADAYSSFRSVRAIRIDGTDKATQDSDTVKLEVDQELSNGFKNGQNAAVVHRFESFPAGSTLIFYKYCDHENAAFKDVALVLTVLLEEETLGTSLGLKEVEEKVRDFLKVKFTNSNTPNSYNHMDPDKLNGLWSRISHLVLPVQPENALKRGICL

Consider `CC(C)NC(=O)[C@@]1(Cc2ccccc2I)c2ccccc2C(=O)N(Cc2ccccc2Cl)[C@H]1c1ccc(CO)cc1`, for which the composite z-score in [1] was 1.37; in experiment [3], 0.45; in experiment [4] it was 0.789; in experiment [5], -0.129; in experiment [6], 0.0077; in experiment [7], 0.0062. The composite z-score in experiment [8] is 0.0139; in [9] it was 0.795; in experiment [10], 1.28; in the experiment with Albumin (Bos taurus) it was 0.0517; in experiment [12], -0.0573; in experiment [13] it was -0.0741. For the same compound, the composite z-score in experiment [14] was 0.506; in experiment [15] it was 1.73; in experiment [16], -0.0064; in the experiment with Sam68 (KHDRBS1), 1.29; in experiment [17], 0.432; in [18], 1.1. Besides, the z-score in experiment [2] was -1.97. In experiment [11], the composite Z-score was 0.786 (inactive).

Consider `CC(C)NC(=O)[C@@H]1c2ccccc2C(=O)N(C(C)C)[C@H]1c1ccc(CO)cc1`, for which the composite z-score in [1] is 1.42; in experiment [3] it was -0.597; in experiment [4] it was -0.639; in experiment [5] it was -0.128; in experiment [6], -0.228; in [7] it was -0.291. The composite z-score in [8] was -0.196; in experiment [9], 1.69; in [10] it was -0.558; in the experiment with Albumin (Bos taurus), -0.163; in experiment [12], -0.215; in experiment [13], -0.179. Also, the composite z-score in experiment [14] is 0.644; in [15], 2.97; in experiment [16], 0.338; in the experiment with Sam68 (KHDRBS1), 0.637; in [17], -1.38; in experiment [18], 0.185. Moreover, the z-score in experiment [2] was -0.152. Moreover, the composite Z-score in experiment [11] is -0.174 (inactive).

`C=CCC(OC(C)=O)[C@@H]1[C@@H](N(Cc2ccc(-c3ccccc3)cc2)C(=O)Cc2ccc(F)cc2)c2cc(OCCCO)ccc2N1C(=O)c1ccc2ccccc2c1` (stereo not given in full): the composite z-score in experiment [1] was 0.0163; in experiment [3], -0.0251; in [4], -0.0052; in [5], 0.28; in experiment [6], -0.141; in experiment [7] it was -0.221. Moreover, the composite z-score is -0.0632 in experiment [8]; 0.402 in [9]; -0.0517 in experiment [10]; -0.153 with Albumin (Bos taurus); 0.119 in [12]; 0.0251 in [13]. Further, the composite z-score is 0.0176 in experiment [14]; 0.361 in [15]; 0.225 in [16]; 0.112 with Sam68 (KHDRBS1); -0.132 in [17]; -1.04 in experiment [18]. This compound also displayed a z-score in experiment [2] of -0.381. The composite Z-score in experiment [11] is -0.301 (inactive).

In the case of `CCCCCCc1nc(-c2ccc(-c3ccc(Cl)c(Cl)c3)o2)c(C)c2c1[Si](C(C)C)(C(C)C)OC2`, the composite z-score in experiment [1] was -0.121; in experiment [3], -0.127; in experiment [4] it was 0.18; in [5], 0.45; in [6] it was -0.124; in [7] it was -0.123. Besides, the composite z-score in experiment [8] was -0.124; in [9] it was -0.196; in experiment [10], 0.354; with Albumin (Bos taurus) it was 0.13; in experiment [12], -0.1; in [13], -0.166. Also, the composite z-score is 0.0293 in experiment [14]; 0.645 in experiment [15]; -0.173 in [16]; 0.1 in the experiment with Sam68 (KHDRBS1); -1.06 in [17]; 0.999 in experiment [18]. Also, the z-score in experiment [2] is -1.46. Further, the composite Z-score in experiment [11] was 0.0001 (inactive).

Regarding `COc1ccc([Si](C)(C)[C@H]2[C@H](CCn3cc([C@H](O)c4ccccc4)nn3)O[C@@]3(C(=O)N(C)c4ccccc43)[C@@H]2C)cc1`, the composite z-score in experiment [1] was -0.455; in experiment [3], -0.759; in [4], 0.418; in [5], 0.947; in experiment [6], -0.119; in [7] it was -0.0793. In addition, the composite z-score is -0.266 in experiment [8]; -0.773 in experiment [9]; -0.909 in experiment [10]; 0.179 with Albumin (Bos taurus); -0.0057 in experiment [12]; -0.0485 in experiment [13]. Also, the composite z-score is 0.509 in [14]; 0.476 in experiment [15]; -0.116 in [16]; 0.106 with Sam68 (KHDRBS1); -0.544 in [17]; -0.454 in experiment [18]. Also, the z-score in [2] was -2.37. For the same compound, the composite Z-score in experiment [11] was 0.235 (inactive).

`COC(=O)[C@@]1(Cc2ccc(F)cc2)[C@H]2c3cc(C(=O)N(C)C)n(Cc4ccc(C)o4)c3C[C@H]2CN1C(=O)c1ccccc1`: the composite z-score in experiment [1] is -0.0043; in [3], -1.14; in [4], 1.81; in experiment [5], -0.969; in experiment [6], 0.749; in experiment [7] it was 1.85. Moreover, the composite z-score is 3.48 in [8]; 5.2 in experiment [9]; -1.73 in [10]; -0.373 with Albumin (Bos taurus); 1.6 in [12]; 0.992 in [13]. The composite z-score in experiment [14] is 0.458; in experiment [15], 3.29; in [16], 1.13; in the experiment with Sam68 (KHDRBS1) it was 0.47; in experiment [17], -0.852; in [18], -1.67. Besides, in experiment [2], the z-score was -0.8. Also, the composite Z-score in [11] was 0.444 (inactive).
